{"source": "the supplement of paper PMC8728848", "assay_in_all_cases": "glycan array binding signal (z-score within array); higher = stronger binding", "conditions_in_all_cases": "glycan notation: IUPAC condensed, linker removed", "key": {"[1]": {"target": "Neu5Ac(a2-3)Gal(b1-3)GlcNAc(b1-3)Gal(b1-4)GlcNAc", "summary_of_the_method": "(§1)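 Negative Z-scores can be read as non-binding. The Z-score is calculated within each array and then averaged across arrays of one protein sequence at different concentrations or buffers and across linkers. Arrays, 3228 in all, were curated from the Consortium for Functional Glycomics database and kept only where the protein sequence was available.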"}, "[2]": {"target": "Neu5Ac(a2-3)Gal(b1-3)[Neu5Ac(a2-6)]GalNAc", "summary_of_the_method": "as §1"}, "[3]": {"target": "Neu5Ac(a2-3)Gal(b1-4)GlcNAc(b1-3)Gal", "summary_of_the_method": "as §1"}, "[4]": {"target": "Neu5Ac(a2-3)[GalNAc(b1-4)]Gal(b1-4)Glc", "summary_of_the_method": "as §1"}, "[5]": {"target": "Neu5Ac(a2-8)Neu5Ac(a2-8)Neu5Ac(a2-3)Gal(b1-4)Glc", "summary_of_the_method": "as §1"}, "Neu5Gc(a2-6)GalNAc": {"target": "Neu5Gc(a2-6)GalNAc", "summary_of_the_method": "as §1"}, "Fuc(a1-2)Gal(b1-4)GlcNAc": {"target": "Fuc(a1-2)Gal(b1-4)GlcNAc", "summary_of_the_method": "as §1"}, "[6]": {"target": "Fuc(a1-3)[Gal3S(b1-4)]GlcNAc", "summary_of_the_method": "as §1"}, "[7]": {"target": "Fuc(a1-3)[Neu5Ac(a2-3)]Gal(b1-4)GlcNAc(b1-3)GalNAc", "summary_of_the_method": "as §1"}, "Gal(a1-6)Glc": {"target": "Gal(a1-6)Glc", "summary_of_the_method": "as §1"}, "Gal(b1-4)Glc": {"target": "Gal(b1-4)Glc", "summary_of_the_method": "as §1"}, "[8]": {"target": "Gal(b1-4)GlcNAc(b1-2)Man(a1-6)Man(b1-4)GlcNAc(b1-4)GlcNAc", "summary_of_the_method": "as §1"}, "[9]": {"target": "Gal3S(b1-3)[Fuc(a1-4)]GlcNAc", "summary_of_the_method": "as §1"}, "Gal3S(b1-4)Glc": {"target": "Gal3S(b1-4)Glc", "summary_of_the_method": "as §1"}, "Gal6S(b1-4)GlcNAc6S": {"target": "Gal6S(b1-4)GlcNAc6S", "summary_of_the_method": "as §1"}, "[10]": {"target": "GalNAc(b1-4)GlcNAc(b1-2)Man(a1-3)[GalNAc(b1-4)GlcNAc(b1-2)Man(a1-6)]Man(b1-4)GlcNAc(b1-4)GlcNAc", "summary_of_the_method": "as §1"}, "[11]": {"target": "GlcNAc(a1-4)Gal(b1-4)GlcNAc(b1-3)Gal(b1-4)Glc", "summary_of_the_method": "as §1"}, "[12]": {"target": "GlcNAc(a1-4)Gal(b1-4)GlcNAc(b1-3)Gal(b1-4)[Fuc(a1-3)]GlcNAc(b1-3)Gal(b1-4)[Fuc(a1-3)]GlcNAc", "summary_of_the_method": "as §1"}, "GlcNAc(b1-4)GlcNAc": {"target": "GlcNAc(b1-4)GlcNAc", "summary_of_the_method": "as §1"}, "[13]": {"target": "GlcNAc(b1-4)GlcNAc(b1-4)GlcNAc(b1-4)GlcNAc(b1-4)GlcNAc", "summary_of_the_method": "as §1"}, "Kdn(a2-6)Gal(b1-4)GlcNAc": {"target": "Kdn(a2-6)Gal(b1-4)GlcNAc", "summary_of_the_method": "as §1"}, "[14]": {"target": "Man(a1-2)Man(a1-3)[Man(a1-6)]Man(a1-6)[Man(a1-2)Man(a1-3)]Man(b1-4)GlcNAc(b1-4)GlcNAc", "summary_of_the_method": "as §1"}, "[15]": {"target": "Neu5Ac(a2-3)Gal(b1-3)GlcNAc6S", "summary_of_the_method": "as §1"}, "Neu5Ac(a2-3)Gal(b1-4)Glc": {"target": "Neu5Ac(a2-3)Gal(b1-4)Glc", "summary_of_the_method": "as §1"}, "[16]": {"target": "Neu5Ac(a2-3)Gal(b1-4)GlcNAc6S", "summary_of_the_method": "as §1"}, "[17]": {"target": "Neu5Ac(a2-3)Gal(b1-4)[Fuc(a1-3)]GlcNAc(b1-3)Gal(b1-4)GlcNAc", "summary_of_the_method": "as §1"}, "[18]": {"target": "Fuc(a1-2)Gal(b1-4)GlcNAc(b1-3)Gal(b1-4)GlcNAc(b1-3)Gal(b1-4)GlcNAc", "summary_of_the_method": "as §1"}, "[19]": {"target": "Fuc(a1-2)Gal(b1-4)GlcNAc6S", "summary_of_the_method": "as §1"}, "Fuc(a1-2)[Gal(a1-3)]Gal": {"target": "Fuc(a1-2)[Gal(a1-3)]Gal", "summary_of_the_method": "as §1"}, "[20]": {"target": "Gal(a1-3)Gal(b1-4)[Fuc(a1-3)]GlcNAc", "summary_of_the_method": "as §1"}, "Gal(b1-2)Gal": {"target": "Gal(b1-2)Gal", "summary_of_the_method": "as §1"}, "[21]": {"target": "Gal(b1-3)[Fuc(a1-4)]GlcNAc(b1-3)Gal(b1-4)GlcNAc", "summary_of_the_method": "as §1"}, "[22]": {"target": "Gal(b1-3)[Fuc(a1-4)]GlcNAc(b1-3)Gal(b1-4)[Fuc(a1-3)]GlcNAc", "summary_of_the_method": "as §1"}, "Gal3S(b1-4)Glc6S": {"target": "Gal3S(b1-4)Glc6S", "summary_of_the_method": "as §1"}, "Gal3S6S(b1-4)GlcNAc6S": {"target": "Gal3S6S(b1-4)GlcNAc6S", "summary_of_the_method": "as §1"}, "[23]": {"target": "GlcNAc(b1-4)Gal(b1-4)GlcNAc", "summary_of_the_method": "as §1"}, "[24]": {"target": "Man(a1-2)Man(a1-3)[Man(a1-2)Man(a1-6)]Man", "summary_of_the_method": "as §1"}, "[25]": {"target": "Man(a1-2)Man(a1-3)[Man(a1-2)Man(a1-6)]Man(a1-6)[Man(a1-2)Man(a1-2)Man(a1-3)]Man", "summary_of_the_method": "as §1"}, "[26]": {"target": "Neu5Ac(a2-3)Gal(b1-4)[Fuc(a1-3)]GlcNAc(b1-3)Gal", "summary_of_the_method": "as §1"}, "[27]": {"target": "Neu5Ac(a2-3)Gal(b1-4)[Fuc(a1-3)]GlcNAc(b1-6)[Gal(b1-3)]GalNAc", "summary_of_the_method": "as §1"}, "[28]": {"target": "Neu5Ac(a2-6)Gal(b1-4)GlcNAc(b1-2)Man(a1-3)[GlcNAc(b1-2)Man(b1-4)GlcNAc(b1-2)Man(a1-6)]Man(b1-4)GlcNAc(b1-4)GlcNAc", "summary_of_the_method": "as §1"}}, "note": "The entries come from a sample that favours the strongest signals as a whole.", "data": [{"binder": "BC2L-A (Burkholderia cenocepacia), Q1BKJ8_BURCA (protein) ADSQTSSNRAGEFSIPPNTDFRAIFFANAAEQQHIKLFIGDSQEPAAYHKLTTRDGPREATLNSGNGKIRFEVSVNGKPSATDARLAPINGKKSDGSPFTVNFGIVVSEDGHDSDYNDGIVVLQWPIG", "values": [{"measurement": "glycan array binding signal (z-score)", "setting": "[1]", "value": -0.218}, {"measurement": "glycan array binding signal (z-score)", "setting": "[2]", "value": -0.083}, {"measurement": "glycan array binding signal (z-score)", "setting": "[3]", "value": -0.214}, {"measurement": "glycan array binding signal (z-score)", "setting": "[4]", "value": -0.295}, {"measurement": "glycan array binding signal (z-score)", "setting": "[5]", "value": -0.253}, {"measurement": "glycan array binding signal (z-score)", "setting": "Neu5Gc(a2-6)GalNAc", "value": -0.29}]}, {"binder": "Spy 2007 (Streptococcus pyogenes), Q99XV3 (protein) MKKGFFLMAMVVSLVMIAGCDKSANPKQPTQGMSVVTSFYPMYAMTKEVSGDLNDVRMIQSGAGIHSFEPSVNDVAAIYDADLFVYHSHTLEAWARDLDPNLKKSKVDVFEASKPLTLDRVKGLEDMEVTQGIDPATLYDPHTWTDPVLAGEEAVNIAKELGRLDPKHKDSYTKNAKAFKKEAEQLTEEYTQKFKKVRSKTFVTQHTAFSYLAKRFGLKQLGISGISPEQEPSPRQLKEIQDFVKEYNVKTIFAEDNVNPKIAHAIAKSTGAKVKTLSPLEAAPSGNKTYLENLRANLEVLYQQLK", "values": [{"measurement": "glycan array binding signal (z-score)", "setting": "Fuc(a1-2)Gal(b1-4)GlcNAc", "value": 0.299}, {"measurement": "glycan array binding signal (z-score)", "setting": "[6]", "value": 0.277}, {"measurement": "glycan array binding signal (z-score)", "setting": "[7]", "value": 5.41}, {"measurement": "glycan array binding signal (z-score)", "setting": "Gal(a1-6)Glc", "value": -0.074}, {"measurement": "glycan array binding signal (z-score)", "setting": "Gal(b1-4)Glc", "value": -0.461}, {"measurement": "glycan array binding signal (z-score)", "setting": "[8]", "value": -0.392}, {"measurement": "glycan array binding signal (z-score)", "setting": "[9]", "value": 3.35}, {"measurement": "glycan array binding signal (z-score)", "setting": "Gal3S(b1-4)Glc", "value": -0.543}, {"measurement": "glycan array binding signal (z-score)", "setting": "Gal6S(b1-4)GlcNAc6S", "value": 5.95}, {"measurement": "glycan array binding signal (z-score)", "setting": "[10]", "value": 3.5}, {"measurement": "glycan array binding signal (z-score)", "setting": "[11]", "value": 0.12}, {"measurement": "glycan array binding signal (z-score)", "setting": "[12]", "value": 3.22}, {"measurement": "glycan array binding signal (z-score)", "setting": "GlcNAc(b1-4)GlcNAc", "value": -0.446}, {"measurement": "glycan array binding signal (z-score)", "setting": "[13]", "value": 4.65}, {"measurement": "glycan array binding signal (z-score)", "setting": "Kdn(a2-6)Gal(b1-4)GlcNAc", "value": -0.715}, {"measurement": "glycan array binding signal (z-score)", "setting": "[14]", "value": -0.649}, {"measurement": "glycan array binding signal (z-score)", "setting": "[15]", "value": -0.663}, {"measurement": "glycan array binding signal (z-score)", "setting": "[2]", "value": 1.08}, {"measurement": "glycan array binding signal (z-score)", "setting": "Neu5Ac(a2-3)Gal(b1-4)Glc", "value": 0.127}, {"measurement": "glycan array binding signal (z-score)", "setting": "[16]", "value": 1.47}, {"measurement": "glycan array binding signal (z-score)", "setting": "[17]", "value": 0.479}]}, {"binder": "Chaperone 60.2 (Mycobacterium tuberculosum), P9WPE7 (protein) MAKTIAYDEEARRGLERGLNALADAVKVTLGPKGRNVVLEKKWGAPTITNDGVSIAKEIELEDPYEKIGAELVKEVAKKTDDVAGDGTTTATVLAQALVREGLRNVAAGANPLGLKRGIEKAVEKVTETLLKGAKEVETKEQIAATAAISAGDQSIGDLIAEAMDKVGNEGVITVEESNTFGLQLELTEGMRFDKGYISGYFVTDPERQEAVLEDPYILLVSSKVSTVKDLLPLLEKVIGAGKPLLIIAEDVEGEALSTLVVNKIRGTFKSVAVKAPGFGDRRKAMLQDMAILTGGQVISEEVGLTLENADLSLLGKARKVVVTKDETTIVEGAGDTDAIAGRVAQIRQEIENSDSDYDREKLQERLAKLAGGVAVIKAGAATEVELKERKHRIEDAVRNAKAAVEEGIVAGGGVTLLQAAPTLDELKLEGDEATGANIVKVALEAPLKQIAFNSGLEPGVVAEKVRNLPAGHGLNAQTGVYEDLLAAGVADPVKVTRSALQNAASIAGLFLTTEAVVADKPEKEKASVPGGGDMGGMDF", "values": [{"measurement": "glycan array binding signal (z-score)", "setting": "Fuc(a1-2)Gal(b1-4)GlcNAc", "value": 1.32}, {"measurement": "glycan array binding signal (z-score)", "setting": "[18]", "value": -0.159}, {"measurement": "glycan array binding signal (z-score)", "setting": "[19]", "value": 4.33}, {"measurement": "glycan array binding signal (z-score)", "setting": "Fuc(a1-2)[Gal(a1-3)]Gal", "value": -0.04}, {"measurement": "glycan array binding signal (z-score)", "setting": "[20]", "value": -0.652}, {"measurement": "glycan array binding signal (z-score)", "setting": "Gal(b1-2)Gal", "value": -0.591}, {"measurement": "glycan array binding signal (z-score)", "setting": "[21]", "value": 3.11}, {"measurement": "glycan array binding signal (z-score)", "setting": "[22]", "value": -0.254}, {"measurement": "glycan array binding signal (z-score)", "setting": "Gal3S(b1-4)Glc6S", "value": 4.1}, {"measurement": "glycan array binding signal (z-score)", "setting": "Gal3S6S(b1-4)GlcNAc6S", "value": 3.22}, {"measurement": "glycan array binding signal (z-score)", "setting": "[23]", "value": -0.93}, {"measurement": "glycan array binding signal (z-score)", "setting": "[24]", "value": 1.47}, {"measurement": "glycan array binding signal (z-score)", "setting": "[25]", "value": -1.16}, {"measurement": "glycan array binding signal (z-score)", "setting": "[26]", "value": -0.716}, {"measurement": "glycan array binding signal (z-score)", "setting": "[27]", "value": -0.295}, {"measurement": "glycan array binding signal (z-score)", "setting": "[28]", "value": 3.89}, {"measurement": "glycan array binding signal (z-score)", "setting": "[5]", "value": -0.208}]}]}
